PubChem BioAssay (NCI)
Values joined by “and” are separate entries in the source; they are usually repeats but may differ in a detail not shown here. Equal values may be shown once. This is part of a sample that, as a whole, favours compounds with a hit. Of some 83,000 tested, about 20% had one in any assay.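 Plates (96-well) were seeded with cells, treated with compound at one concentration, and incubated for 48 hours before percent growth was determined.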 The source holds several records for some structures; these can differ, active in one and inactive in another. Active and inactive are the calls of the source. How the source made its calls: active means growth percent below 10; inactive means the rest.

Assays:
Assay in all cases: NCI-60 one-dose screen, 48 h (100 = growth as untreated, 0 = no growth, -100 = all killed)
Conditions in all cases: 10 µM unless noted
[1] = system: MOLT-4 leukemia
[2] = system: SR leukemia
[3] = system: RPMI-8226 leukemia
[4] = system: OVCAR-5 ovarian
[5] = system: SK-OV-3 ovarian
[6] = system: IGROV1 ovarian
[7] = system: OVCAR-3 ovarian
[8] = system: HS 578T breast
[9] = system: NCI/ADR-RES ovarian
[10] = system: T-47D breast
[11] = system: BT-549 breast
[12] = system: MDA-MB-435 melanoma
[13] = system: MCF7 breast
[14] = system: HCT-116 colon
[15] = system: HCC-2998 colon
[16] = system: KM12 colon
[17] = system: OVCAR-8 ovarian
[18] = system: OVCAR-4 ovarian
[19] = system: SW-620 colon

Row | SMILES | growth [1] | growth [2] | growth [3] | growth [4] | growth [5] | growth [6] | growth [7] | growth [8] | growth [9] | growth [10] | growth [11] | growth [12] | growth [13] | growth [14] | growth [15] | growth [16] | growth [17] | growth [18] | growth [19]
1 | CC/C(=C(\c1ccc(OCCN2CCOCC2)cc1)c1ccc(OC(=O)Cc2ccccc2)cc1)c1ccc(Cl)cc1 | 96.7% (inactive) | 95.6% (inactive) | 98.8% (inactive) | 104% (inactive) | 111% (inactive) | 106% (inactive) | 102% (inactive) | 96.6% (inactive) | 105% (inactive) | 63.5% (inactive) | 104% (inactive) | 107% (inactive) | 75.8% (inactive) | 97.3% (inactive) | 106% (inactive) | 101% (inactive) |  |  | 
2 | C[C@]12CC[C@H]3[C@@H](C[C@@H]4SC(Nc5ccccc5)=N[C@@]45C/C(=N/O)CC[C@]35C)[C@@H]1CCC2=O | 20.2% (inactive) | 2.15% (active) |  | 99.7% (inactive) | 105% (inactive) | 88.4% (inactive) | 42.9% (inactive) | 65.2% (inactive) | 86.2% (inactive) | 64.4% (inactive) |  | 51.6% (inactive) | 28.4% (inactive) | 9.01% (active) | 102% (inactive) | 67.8% (inactive) | 46.7% (inactive) | 88% (inactive) | 34.8% (inactive)
3 | CCCCCCCCCCCCCCCCCCn1cc[n+](C)c1 | 16.8% (inactive) and 9.25% (active) | 4.33% (active) and 19% (inactive) |  | -61.5% (active) and -59.7% (active) | 4.83% (active) and -9.16% (active) | -43.9% (active) and -43.1% (active) | -48.7% (active) and -56.3% (active) | -26.1% (active) and -37% (active) | 20.9% (inactive) and -7.98% (active) | 35.9% (inactive) and 17% (inactive) | -55.6% (active) and -55% (active) | -56.4% (active) and -70.8% (active) | -33.8% (active) and 6.12% (active) | -18.2% (active) and -51.5% (active) | -80.7% (active) and -80.9% (active) | -47.8% (active) and -61.9% (active) | -20.2% (active) and -37.4% (active) | -19.3% (active) and -13.3% (active) | -45.2% (active) and -38.1% (active)
4 | CCN1C(=O)NC(=O)C(C)(N2C(=O)c3c(F)c(F)c(F)c(F)c3C2=O)C1=O (stereo not drawn) | -51.3% (active) | -64.6% (active) |  | 42.7% (inactive) | 96.9% (inactive) | -58.8% (active) | -89.9% (active) | 12.1% (inactive) | 17.9% (inactive) |  |  | 21.6% (inactive) | 13.3% (inactive) | -38.8% (active) | 40.8% (inactive) | -59.7% (active) | 3.31% (active) | 1.91% (active) | -77.9% (active)
5 | Oc1cc(N2CC2)c(O)cc1N1CC1 | 9.13% (active) | 21.6% (inactive) |  | 2.7% (active) | 2.44% (active) | -38.3% (active) | -34.4% (active) | -17.4% (active) | 1.01% (active) | 19.2% (inactive) | 30% (inactive) | 0.0051% (active) | -30.3% (active) | 6.02% (active) | -55.2% (active) | -52.7% (active) | 11.2% (inactive) | 18% (inactive) | 3.72% (active)
6 | CCC(=O)C(CC(C)[N+](C)(C)C)(c1ccccc1)c1ccccc1 (stereo not drawn) | 104% (inactive) | 101% (inactive) | 109% (inactive) | 96.8% (inactive) | 96.6% (inactive) | 101% (inactive) | 70.6% (inactive) | 107% (inactive) | 102% (inactive) |  | 67.5% (inactive) | 104% (inactive) | 90.7% (inactive) | 93.6% (inactive) | 102% (inactive) | 107% (inactive) |  |  | 104% (inactive)
7 | CC1(C)N(Nc2ccccc2)C(=O)C2CCCN21 (stereo not drawn) | 15.1% (inactive) | 14.2% (inactive) |  | 75.1% (inactive) | 85.1% (inactive) | 72.7% (inactive) | 0.57% (active) | 85.9% (inactive) | 85.9% (inactive) | 56.8% (inactive) | 13.6% (inactive) | 12.5% (inactive) | 80.1% (inactive) | 12.1% (inactive) | 88.1% (inactive) | 15.7% (inactive) | 87% (inactive) | 70.8% (inactive) | 
8 | CO[C@H]1[C@H](O[C@@H]2C[C@@H]3C/C=C/C(=O)O[C@@H](CO)C[C@H](O)[C@@H]4C[C@H](C)[C@H](C/C=C\C=C\[C@H](C)C[C@H](C2)O3)O4)O[C@@H](C)[C@H](O)[C@H]1O | 43.8% (inactive) | 85.2% (inactive) |  | 71.2% (inactive) | 54% (inactive) | 71% (inactive) | 60.2% (inactive) | 95.1% (inactive) | 55.8% (inactive) | 20.8% (inactive) |  | 64.3% (inactive) | 29.1% (inactive) | 57% (inactive) | 53.6% (inactive) | 68.1% (inactive) | 42.6% (inactive) | 30.1% (inactive) | 76.6% (inactive)
9 | COc1ccc(CN)cc1OC | 112% (inactive) and 95.2% (inactive) | 104% (inactive) |  | 110% (inactive) and 94.9% (inactive) | 113% (inactive) and 105% (inactive) | 110% (inactive) and 101% (inactive) | 109% (inactive) and 107% (inactive) | 110% (inactive) and 101% (inactive) | 106% (inactive) and 103% (inactive) |  | 113% (inactive) and 102% (inactive) | 109% (inactive) | 103% (inactive) and 95.5% (inactive) | 97.8% (inactive) and 102% (inactive) | 91% (inactive) and 106% (inactive) | 120% (inactive) and 106% (inactive) | 109% (inactive) and 102% (inactive) | 125% (inactive) and 104% (inactive) | 
10 | CCC1(CCSC#N)C(=O)NC(=O)NC1=O | 85.1% (inactive) | 88.8% (inactive) |  | 109% (inactive) | 98.4% (inactive) |  | 105% (inactive) | 106% (inactive) | 104% (inactive) | 78.4% (inactive) | 95.3% (inactive) | 106% (inactive) | 91.2% (inactive) | 94.1% (inactive) | 98.2% (inactive) | 104% (inactive) | 102% (inactive) | 91.4% (inactive) | 106% (inactive)
11 | O=c1[nH]c(=O)[nH]c(=O)[nH]1 | 80.8% (inactive) | 104% (inactive) |  | 103% (inactive) | 110% (inactive) | 68.2% (inactive) | 119% (inactive) | 95.7% (inactive) | 102% (inactive) |  |  | 114% (inactive) | 97.1% (inactive) | 97.2% (inactive) | 117% (inactive) | 107% (inactive) | 106% (inactive) |  | 108% (inactive)
12 | COc1cc(/C=C\[N+](=O)[O-])ccc1OCc1ccccc1 | 1.1% (active) | -24.2% (active) |  | 98.5% (inactive) | 91.4% (inactive) | 7.94% (active) | 19.9% (inactive) | 42.9% (inactive) | 69.2% (inactive) | 49% (inactive) |  | 20% (inactive) | 9.62% (active) | 1% (active) | -70.4% (active) | 23.6% (inactive) | 52.9% (inactive) | 85.3% (inactive) | 47.4% (inactive)
13 | N#CCc1ccc(CC#N)cc1 | 99.9% (inactive) | 97.9% (inactive) | 98.8% (inactive) | 104% (inactive) | 98.5% (inactive) | 109% (inactive) | 110% (inactive) | 96.6% (inactive) | 110% (inactive) |  | 95.9% (inactive) | 102% (inactive) | 91.4% (inactive) | 98.6% (inactive) | 108% (inactive) | 102% (inactive) |  |  | 96.7% (inactive)
14 | O=C(Cc1ccccc1)c1ccccc1 | 107% (inactive) | 100% (inactive) |  | 108% (inactive) | 113% (inactive) |  | 106% (inactive) | 90.3% (inactive) | 105% (inactive) | 100% (inactive) | 100% (inactive) | 102% (inactive) | 92% (inactive) | 101% (inactive) | 114% (inactive) | 99.8% (inactive) | 108% (inactive) | 99.3% (inactive) | 96.6% (inactive)
15 | CC[C@H](C)[C@H](NC(=O)CN(C)C)C(=O)N(C)[C@H](C[C@@H](OC(C)=O)c1nc(C(=O)NC23CC(C(=O)OC)(C2)C3)cs1)C(C)C | 12.3% (inactive) | 17.8% (inactive) |  | 71.9% (inactive) | 32.6% (inactive) |  | -47.2% (active) | 31.9% (inactive) | 77.8% (inactive) | 50.4% (inactive) | 14.2% (inactive) | -38.9% (active) | 17.9% (inactive) | 4.85% (active) | 20.4% (inactive) | 11.4% (inactive) | 19.1% (inactive) | 47.9% (inactive) | 30.9% (inactive)
16 | Cc1cc[n+](CCc2ccccc2)cc1 | 90.4% (inactive) and 101% (inactive) | 101% (inactive) |  | 88.3% (inactive) and 116% (inactive) | 116% (inactive) and 115% (inactive) | 94.7% (inactive) and 82.5% (inactive) | 104% (inactive) and 118% (inactive) | 105% (inactive) | 91.2% (inactive) and 111% (inactive) | 95.4% (inactive) and 101% (inactive) |  | 102% (inactive) and 104% (inactive) | 101% (inactive) and 104% (inactive) | 91.2% (inactive) and 103% (inactive) | 85.8% (inactive) and 102% (inactive) | 105% (inactive) and 107% (inactive) | 95.7% (inactive) and 99.1% (inactive) | 90.3% (inactive) and 104% (inactive) | 
17 | COc1ccc(/C=C(/C)[N+](=O)[O-])cc1OC | 0.86% (active) and -1.19% (active) | -21.8% (active) and -5.49% (active) |  | 91.4% (inactive) and 66.7% (inactive) | 112% (inactive) and 108% (inactive) | 10.8% (inactive) and -20.9% (active) | -94.1% (active) and -99.7% (active) |  | 74.7% (inactive) and 3.26% (active) | 2.51% (active) and -36.5% (active) | 60.2% (inactive) | 14.8% (inactive) and 8.73% (active) | -16.3% (active) and 4.76% (active) | -69.8% (active) and -100% (active) | 35.9% (inactive) and 59.2% (inactive) | 49% (inactive) and 37.1% (inactive) | 6.5% (active) | 32.7% (inactive) | -71.8% (active) and -74.3% (active)
